In the supplement of paper PMC7411640:
Counter-ions that a name gives are not always drawn.

Tested on: MDA-MB-468
Test: phospho-S6 immunofluorescence (DAPI-normalised), per-plate z-score; higher = higher phospho-S6 signal (less pathway suppression)
Conditions: 24 h
Protocol: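 GPCR-targeted compound library (MedChemExpress HY-L006) tested on MDA-MB-468 PTEN-null TNBC cells in 384-well plates at 0.1, 1 or 10 uM, combined with vehicle, GDC0941 450 nM or lapatinib 1 uM, for 24 h. Phospho-S6 (S240/244) immunofluorescence normalised to DAPI and expressed as a per-plate z-score; values are the mean of biological triplicates.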

Row | Compound | phospho-S6 immunofluorescence (z-score) (co-treatment: GDC0941 450 nM) | phospho-S6 immunofluorescence (z-score) (co-treatment: lapatinib 1 uM) | phospho-S6 immunofluorescence (z-score) (co-treatment: vehicle)
1 | CC[C@H](NC(=O)c1c(O)c(-c2ccccc2)nc2ccccc12)c1ccccc1 [Talnetant] (compound 10 µM) | 0.6 | 0.47 | 0.13
2 | C[N+](C)(C)CCOC(N)=O [Carbamoylcholine (chloride)] (compound 10 µM) | 0.06 | 0.02 | 0.87
3 | Cc1ccccc1N1CCN(CCc2nnc3n2CCCC3)CC1 [Dapiprazole (hydrochloride)] (compound 10 µM) | 0.31 | -0.49 | -0.32
4 | Cc1nccn1CCC(C(N)=O)(c1ccccc1)c1ccccc1 [Imidafenacin] (compound 10 µM) | -0.05 | 0.38 | 0.28
5 | O=S(=O)(O)c1cc(O)ccc1O [Ethamsylate] (compound 10 µM) | 0 | -0.05 | 0.76
6 | O=C(O[C@H]1CN2CCC1CC2)N1CCc2ccccc2[C@@H]1c1ccccc1 [Solifenacin (hydrochloride)] (compound 10 µM) | 0.75 | 1.12 | -1.36
7 | CNC[C@H](O)c1ccc(O)c(O)c1 [L-Epinephrine (Bitartrate)] (compound 10 µM) | 0.93 | 2.5 | -0.23
8 | CC(C)=CCC/C(C)=C/CC/C(C)=C/CSc1ccccc1C(=O)O [Salirasib] (compound 10 µM) | 0.9 | 0.86 | -0.02
9 | CCCN(CCN1CCN(c2ccccc2OC)CC1)C1CCc2ncsc2C1 (configuration not stated) [ST-836 (hydrochloride)] (compound 10 µM) | 0.29 | -0.62 | 0.1
10 | Cc1[nH]cnc1CN1CCc2c(c3ccccc3n2C)C1=O [Alosetron (Hydrochloride)] (compound 10 µM) | 0.22 | -0.22 | 1.01
11 | CN1CC2c3ccccc3Oc3ccc(Cl)cc3C2C1 (configuration not stated) [Asenapine (maleate)] (compound 10 µM) | 0.37 | -1.57 | -0.61
12 | CCC1(c2c[nH]cn2)Cc2ccccc2C1 [Atipamezole] (compound 10 µM) | 0.08 | -0.83 | 0.81
13 | O=C(N[C@@H]1CC[C@@H](c2cccc(F)c2F)CN(CC(F)(F)F)C1=O)N1CCC(n2c(=O)[nH]c3ncccc32)CC1 (compound 10 µM) | 0.18 | 0.53 | -0.42
14 | C[N+]1(C)[C@@H]2C[C@@H](OC(=O)C(O)(c3cccs3)c3cccs3)C[C@H]1[C@@H]1O[C@@H]12 [Tiotropium (Bromide)] (compound 10 µM) | -0.58 | 0.42 | -0.69
